# Measurements reported in PubChem BioAssay (NCATS).
# Inconclusive results are not listed. Active and inactive are the calls of the source. The call rests on the fitted dose curve; in most records, active means well fitted inhibition curve with a large enough effect; inconclusive means small, poorly fitted or top-dose-only effect; inactive means no such curve, though single readings can be large or run the other way.
# Biological target: Chromobox protein homolog 1 (Homo sapiens) (UniProt P83916)
# Experiment: qHTS Validation Assay for Inhibitors of HP1-beta Chromodomain Interactions with Methylated Histone Tails (AID 488953); further: nearly all actives have a fitted effect of over 50% in size
# Conditions: HP1-beta chromodomain / methylated histone peptide binding assay; series mostly up to 114 µM; activity change, negative = inhibition: at the top concentration
# Description: As our understanding of epigenetics expands, it is becoming clear that players in this field are potential targets for drug development. This area of epigenetic therapy has established applications for the treatment of cancer and neurological diseases. We have been involved in this field for a number of years and have performed high-throughput screens to identify the first small molecule inhibitors of protein methyltransferases. These methyltransferases target multiple substrates, and thus regulate many arms of an epigenetic pathway. The methylation of different substrates often generates docking sites for effector proteins that harbor binding domains (chromo, tudor, PHD, MBT and ANK repeats).
# It has been proposed that the binding sites generated for different proteins by these post-translational modifcations mediate downstream effects on chromatin. Consistent with this theory, di- and tri-methylation of histone H3K9 facilitates the binding of heterochromatin protein HP1. The HP1 protein harbors a chromodomain that is responsible for the methyl-dependent interaction between HP1 and lysine 9 of histone H3. HP1 was first described in flies as a heterochromatin associated protein that can regulate gene silencing. It harbors a chromodomain that binds H3K9me3. In addition, it harbors a chromoshadow domain that interacts with a large number of proteins that are involved in heterochromatin formation and gene repression. There are three highly related HP1 isoforms. All three variants are associated with pericentric heterochromatin and it is not clear whether they have specific or redundant functions. MPP8 is also involved in the repression of gene in euchromatic regions (unpublished data) and like HP1 its chromodomain binds H3K9me3. MPP8 harbors an ankyrin repeat region that is likely involved in binding and recruiting interacting proteins with transcriptional repressive function, much like the chromoshadow domain of HP1 does.
# We hypothesize that by inhibiting specific protein-protein interactions we will be able to develop compounds that block a single arm of an epigenetic pathway. The specificity attained by blocking a single protein-protein interaction will be far greater than that attained by blocking the enzyme that regulates one of many interactions.
# Low-affinity protein-protein interactions (Kd in the single- to double-digit micromolar range) such as those discussed here have been very difficult to assay by traditional techniques such as fluorescence polarization or fluorescence resonance energy transfer. We have developed a sensitive chemiluminescence-based assay (Quinn, et al. 2009), which serves as the starting point for this project.
# The following is a validation assay to identify lead compounds that can block methyl-dependent protein-protein interactions (specifically HP1-beta), which can be used as probes to analyze these methyl-driven interactions and perhaps even developed into targeted epigenetic therapies.
# Assay Provider: Mark T. Bedford, MD Anderson
# Screening Center PI: Austin, C.P.
# Screening Center: NIH Chemical Genomics Center [NCGC]
# To each well, 2 uL of HP1-beta protein (final 50 nM) and 1 uL biotinylated histone peptide trimethylated at Lys9 [b-H3(1-18)K9me3] (final 50 nM) was added in 1x PBS buffer, pH 7.4, containing 0.01% Tween-20 using a nanoliter dispenser. Formation of a protein-peptide complex proceeded at room temperature for 30 min. A Kalypsys pin-tool was employed to transfer 23 nL of library compound solution in DMSO to each well. Aurintricarboxylic acid (ATA) was used as an intraplate control with a 12-point titration in duplicate. Following a 30 min incubation of the protein-peptide complex with compounds at room temperature, a mixture of 40 ug/mL each streptavidin-coated donor and nickel chelate acceptor AlphaScreen beads (final 10 ug/mL) was added in a 1 uL dispense for a final volume of 4 uL. Plates were incubated protected from the light for 30 min at room temperature. […]
# On the % scale 0 is the no-effect control and ±100 the full control effect; potency means the concentration at half of the fitted maximal effect.
# Chain of Chromobox protein homolog 1 (Homo sapiens) (P83916 whole entry, looked up): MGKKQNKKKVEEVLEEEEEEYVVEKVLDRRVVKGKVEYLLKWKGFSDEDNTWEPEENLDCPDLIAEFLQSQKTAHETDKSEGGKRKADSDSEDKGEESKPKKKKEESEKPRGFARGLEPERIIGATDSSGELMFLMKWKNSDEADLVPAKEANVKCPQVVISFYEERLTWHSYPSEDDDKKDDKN
SMILES,Potency,"activity change, negative = inhibition"
NC(=O)C1=CN(C2OC(COP(=O)(O)OP(=O)(O)OC[C@H]3O[C@@H](n4cnc5c(N)ncnc54)[C@H](OP(=O)(O)O)[C@@H]3O)C(O)C2O)C=CC1 (stereo not given in full),0.0053 µM (active),
NCCCCC(=O)O,,1.59% (inactive)
O=C1NC(=O)/C(=C/c2ccc(-c3ccc(F)cc3O)o2)S1,39.8 µM (active),
CN1CCc2cc(O)c(O)cc2C(c2ccccc2)C1 (stereo not given),,-7.03% (inactive)
CCCCCCCCCCCCCCCC(=O)NCC(COP(=O)([O-])OCC[N+](C)(C)C)OCC (stereo not given),,24.1% (inactive)
Ic1ccc(N2CCN(Cc3c[nH]c4ncccc34)CC2)cc1,44.7 µM (active),
C=C[C@@H]1CN2CC[C@@H]1C[C@H]2[C@H](O)c1ccnc2ccc(OC)cc12,,-9.35% (inactive)
O=c1[nH]c2cc([N+](=O)[O-])c([N+](=O)[O-])cc2[nH]c1=O,,-11.5% (inactive)
CCCCC/C=C\CC(O)/C=C/c1cccc(CC(O)CCCCO)n1 (stereo not given),0.0075 µM (active),
CCCCCCCCCCCCCCCCCCNC(=O)OCC(COP(=O)([O-])OCC[n+]1ccsc1)OC (stereo not given),,-7.64% (inactive)
O=c1[nH]c2cc(Cl)c(Cl)cc2[nH]c1=O,,-6.29% (inactive)
S=C(S)OC1CC2CC1C1CCCC21 (stereo not given),39.8 µM (active),
NCC1OC(O[C@H]2[C@H](O)[C@@H](OC3C(O)C(N)CC(N)C3OC3OC(CO)C(O)C(O)C3N)O[C@@H]2CO)C(N)C(O)C1O (stereo not given in full),,-6.4% (inactive)
N#C/C(=C\c1ccc(O)c(O)c1)C(=O)c1ccc(O)c(O)c1,0.501 µM (active),
CC(COc1ccc(/C=C/c2ccccc2)cc1)[N+](C)(C)C (stereo not given),,18.5% (inactive)
CCCCC#Cc1nc(NC)c2ncn([C@@H]3O[C@H](CO)[C@@H](O)[C@H]3O)c2n1,,-8.38% (inactive)
OC[C@H]1O[C@@H](n2cnc3c(NC4CCCCC4)ncnc32)[C@H](O)[C@@H]1O,,0.0524% (inactive)
CN(C)c1nc(N)c(C(=O)N=C(N)N)nc1Cl,,-7.52% (inactive)
COc1cccc(OC)c1OCCNCC1COc2ccccc2O1 (stereo not given),,-9.86% (inactive)
COc1ccc2c(c1)CCC1C2CC[C@@]2(C)C1CC[C@@H]2NCCCCCCN1C(=O)CCC1=O (stereo not given in full),,-11.9% (inactive)

SMILES,Potency,"activity change, negative = inhibition"
NCCCS(=O)(=O)O,,-1.38% (inactive)
CCCCCCCCCCCCCCCCCC(=O)NCC(COP(=O)([O-])OCC[N+](C)(C)C)OCC (stereo not given),,-14% (inactive)
Nc1ncnc2c1c(I)cn2[C@@H]1C[C@H](N)[C@@H](O)[C@H]1O,,-11.3% (inactive)
O=C(O)CNC(=O)C(CS)Cc1ccccc1 (stereo not given),,-3.7% (inactive)
NC(=O)C(=O)O,,-3.51% (inactive)
CCNC(=O)[C@H]1O[C@@H](n2cnc3c(N)nc(NCCc4ccc(CCC(=O)O)cc4)nc32)[C@H](O)[C@@H]1O,,-4.47% (inactive)
C=C[C@H]1CN2CC[C@@H]1C[C@@H]2[C@@H](O)c1ccnc2ccc(OC)cc12,,2.32% (inactive)
CSc1ccccc1N1CCN(CCCCCC(=O)NC2CCCc3ccccc32)CC1 (stereo not given),50.1 µM (active),
OCC1O[C@H]([S-])[C@H](O)[C@@H](O)[C@@H]1O.[Au+] (stereo not given in full),2 µM (active),
N#C/C(=C\c1ccc(-c2cc(Cl)ccc2Cl)o1)C(=O)Nc1cccc2ncccc12,,-7.8% (inactive)
CCCCCCCCCCCCCCCCCC(=O)OC(CC(=O)O)C[N+](C)(C)C (stereo not given),,16.1% (inactive)
NC(CCCP(=O)(O)O)C(=O)O (stereo not given),,-2.45% (inactive)
Oc1cc2c(cc1O)CN(C(=S)NCCc1ccc(Cl)cc1)CCC2,44.7 µM (active),
Oc1ccc(C2CNCc3sccc32)cc1O (stereo not given),,3.86% (inactive)
NCCSSCCN,50.1 µM (active),
N.N.N.N.N.N.N.N.N.N.N.N.N.N.O.O.[Ru+4].[Ru+5].[Ru+5],4.47 µM (active),
CN1C2CC(OC(=O)[C@H](CO)c3ccccc3)CC1C1OC12 (stereo not given in full),,0.573% (inactive)
O=C(Nc1ccccc1)c1cc([N+](=O)[O-])ccc1Cl,,16% (inactive)
NC(=S)NCCC[C@H](N)C(=O)O,10 µM (active),
CN(C)C(N)=NCCC[C@H](N)C(=O)O,,14.5% (inactive)
